Inconclusive results are not listed. A structure can be active in one record and inactive in another. Activity calls are given as the source filed them. The calls were made as follows, unless noted: active = hit-call score of the fitted dose curve at least 0.9, where 1 is the maximum; inactive = score below 0.9.
Experiments:
[1] = biological target: human RAR-related Orphan Receptor beta (RORb), RORB (gene 6096) (UniProt Q92753); assay: ATG_RORb_TRANS: Attagene TRANS-FACTORIAL HepG2 Assay for human RAR-related Orphan Receptor beta (RORb) (AID 2283010; active = hit-call score of the fitted dose curve at least 0.9, where 1 is the maximum)
human RAR-related Orphan Receptor beta (RORb), RORB (gene 6096), sequence (Q92753 whole entry, looked up, the tested form may be a part): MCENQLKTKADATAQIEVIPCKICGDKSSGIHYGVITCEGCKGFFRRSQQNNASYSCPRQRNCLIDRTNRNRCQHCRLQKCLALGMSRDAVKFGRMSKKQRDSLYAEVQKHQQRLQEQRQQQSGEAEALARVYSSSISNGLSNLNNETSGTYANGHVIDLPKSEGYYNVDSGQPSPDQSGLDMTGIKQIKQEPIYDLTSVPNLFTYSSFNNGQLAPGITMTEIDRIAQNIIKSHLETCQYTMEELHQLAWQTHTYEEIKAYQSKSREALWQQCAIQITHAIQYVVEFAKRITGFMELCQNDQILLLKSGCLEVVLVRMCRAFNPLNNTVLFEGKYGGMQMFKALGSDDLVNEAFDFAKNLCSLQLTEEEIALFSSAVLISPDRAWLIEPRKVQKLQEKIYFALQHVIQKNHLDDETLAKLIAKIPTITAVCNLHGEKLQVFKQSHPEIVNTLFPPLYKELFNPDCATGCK
Summary of the method: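 Multiplexed transcription-factor reporter assay: HepG2 cells transiently carrying NR-Gal4/GAL4-UAS constructs, 24 h treatment, mRNA quantified by RT-PCR plus capillary electrophoresis fluorescence; activity scored as induction over DMSO.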

[2] = biological target: human RAR-related Orphan Receptor gamma (RORg), RORC (gene 6097) (UniProt P51449); assay: ATG_RORg_TRANS: Attagene TRANS-FACTORIAL HepG2 Assay for human RAR-related Orphan Receptor gamma (RORg) (AID 2283011; active = hit-call score of the fitted dose curve at least 0.9, where 1 is the maximum)
human RAR-related Orphan Receptor gamma (RORg), RORC (gene 6097), sequence (P51449 whole entry, looked up, the tested form may be a part): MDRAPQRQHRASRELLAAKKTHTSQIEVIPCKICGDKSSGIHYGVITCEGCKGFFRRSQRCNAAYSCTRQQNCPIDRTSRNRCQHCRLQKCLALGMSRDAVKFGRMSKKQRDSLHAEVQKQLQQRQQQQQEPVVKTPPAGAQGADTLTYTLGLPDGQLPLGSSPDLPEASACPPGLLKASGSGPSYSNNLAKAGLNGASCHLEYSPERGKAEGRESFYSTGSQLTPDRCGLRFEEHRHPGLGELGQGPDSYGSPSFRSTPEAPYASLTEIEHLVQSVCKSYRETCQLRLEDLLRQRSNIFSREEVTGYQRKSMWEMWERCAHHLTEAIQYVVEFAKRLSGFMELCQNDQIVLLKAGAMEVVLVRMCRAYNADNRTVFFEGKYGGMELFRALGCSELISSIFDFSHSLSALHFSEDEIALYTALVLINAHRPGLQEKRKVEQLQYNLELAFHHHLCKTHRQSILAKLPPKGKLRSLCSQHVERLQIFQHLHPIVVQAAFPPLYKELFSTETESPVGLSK
Summary of the method: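 First, HepG2 liver cells were transfected with GAL4-UAS-driven reporter constructs and the RORg-Gal4 fusion. Next, they were treated with chemical for 24 h. Finally, reporter mRNA was quantified by RT-PCR and capillary electrophoresis, with upward activity fitted against DMSO.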

[3] = biological target: Retinoic acid receptor RXR-alpha (Homo sapiens) (UniProt P19793); assay: ATG_RXRa_TRANS: Attagene TRANS-FACTORIAL HepG2 Assay for human Retinoid X Receptor alpha (RXRa) (AID 2283012; active = hit-call score of the fitted dose curve at least 0.9, where 1 is the maximum)
Retinoic acid receptor RXR-alpha (Homo sapiens), sequence (P19793 whole entry, looked up, the tested form may be a part): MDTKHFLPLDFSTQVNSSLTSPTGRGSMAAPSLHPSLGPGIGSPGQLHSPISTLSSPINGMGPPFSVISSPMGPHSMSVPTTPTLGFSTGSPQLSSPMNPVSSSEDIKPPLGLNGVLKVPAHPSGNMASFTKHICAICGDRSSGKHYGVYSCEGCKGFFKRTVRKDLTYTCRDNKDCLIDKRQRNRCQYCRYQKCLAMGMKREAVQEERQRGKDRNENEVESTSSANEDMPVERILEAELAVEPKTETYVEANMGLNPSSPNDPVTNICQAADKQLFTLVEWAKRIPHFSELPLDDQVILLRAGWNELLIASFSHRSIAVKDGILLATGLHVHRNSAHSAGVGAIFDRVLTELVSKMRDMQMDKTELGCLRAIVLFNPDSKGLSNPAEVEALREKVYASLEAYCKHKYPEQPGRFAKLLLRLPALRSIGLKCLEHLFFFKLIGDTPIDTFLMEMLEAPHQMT
Summary of the method: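 Chimeric NR-GAL4 trans-activation in HepG2, 24 h treatment; reporter transcripts quantified by fluorescence on capillary electrophoresis, analysed for upward change from DMSO.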

[4] = biological target: human Retinoid X Receptor beta (RXRb), RXRB (gene 6257) (UniProt P28702); assay: ATG_RXRb_TRANS: Attagene TRANS-FACTORIAL HepG2 Assay for human Retinoid X Receptor beta (RXRb) (AID 2283013; active = hit-call score of the fitted dose curve at least 0.9, where 1 is the maximum)
human Retinoid X Receptor beta (RXRb), RXRB (gene 6257), sequence (P28702 whole entry, looked up, the tested form may be a part): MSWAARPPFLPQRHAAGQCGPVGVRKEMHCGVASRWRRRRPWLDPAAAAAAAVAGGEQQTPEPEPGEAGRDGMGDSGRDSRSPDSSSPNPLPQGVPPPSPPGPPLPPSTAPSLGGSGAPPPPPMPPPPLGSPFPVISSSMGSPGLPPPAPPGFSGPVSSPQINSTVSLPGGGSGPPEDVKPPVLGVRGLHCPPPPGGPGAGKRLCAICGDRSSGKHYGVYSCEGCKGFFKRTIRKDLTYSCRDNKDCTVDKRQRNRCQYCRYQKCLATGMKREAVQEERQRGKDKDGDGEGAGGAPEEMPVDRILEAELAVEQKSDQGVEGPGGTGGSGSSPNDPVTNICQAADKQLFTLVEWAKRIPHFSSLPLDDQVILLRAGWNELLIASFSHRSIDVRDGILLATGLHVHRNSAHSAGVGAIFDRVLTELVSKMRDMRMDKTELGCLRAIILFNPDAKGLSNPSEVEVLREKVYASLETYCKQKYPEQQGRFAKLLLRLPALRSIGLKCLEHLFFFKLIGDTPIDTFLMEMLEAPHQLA
Summary of the method: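 After a 24 h incubation with test chemical, transfected HepG2 cells carrying NR-Gal4 fusions and GAL4-UAS reporter transcription units yield RNA whose reporter cDNA is FAM-labelled, HpaI-cut and sized by capillary electrophoresis; increases over DMSO are scored.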

[5] = biological target: human Thyroid Receptor alpha (THRa1), THRA (gene 7067) (UniProt P10827); assay: ATG_THRa1_TRANS: Attagene TRANS-FACTORIAL HepG2 Assay for human Thyroid Receptor alpha (THRa1) (AID 2283014; active = hit-call score of the fitted dose curve at least 0.9, where 1 is the maximum)
human Thyroid Receptor alpha (THRa1), THRA (gene 7067), sequence (P10827 whole entry, looked up, the tested form may be a part): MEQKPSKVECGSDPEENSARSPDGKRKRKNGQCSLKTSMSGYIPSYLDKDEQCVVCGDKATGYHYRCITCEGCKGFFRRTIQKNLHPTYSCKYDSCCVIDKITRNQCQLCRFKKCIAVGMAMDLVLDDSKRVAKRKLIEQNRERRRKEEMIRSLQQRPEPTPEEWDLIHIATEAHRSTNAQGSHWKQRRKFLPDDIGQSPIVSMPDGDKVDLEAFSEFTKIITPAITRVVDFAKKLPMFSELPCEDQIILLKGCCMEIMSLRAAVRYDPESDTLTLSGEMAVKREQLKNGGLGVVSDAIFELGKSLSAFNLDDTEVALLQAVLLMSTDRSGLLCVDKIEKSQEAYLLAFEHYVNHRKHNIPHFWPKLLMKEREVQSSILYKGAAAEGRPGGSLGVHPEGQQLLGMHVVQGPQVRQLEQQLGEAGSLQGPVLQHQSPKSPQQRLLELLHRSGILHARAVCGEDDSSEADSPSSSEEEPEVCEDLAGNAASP
Summary of the method: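 Reporter transcript induction, read by capillary electrophoresis of 6-FAM-labelled RT-PCR products, reflects activity of a transfected THRa1-Gal4 fusion in HepG2 liver cells. Cells were dosed for 24 h; activity was fitted in the positive direction against DMSO.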

[6] = read-out: E-selectin (Homo sapiens) (UniProt P16581); assay: BSK_3C_Eselectin: BioMAP Diversity Plus: 3C Assay for Eselectin Biomarker Activity (AID 2283015); details: primary human endothelial cells (HUVEC); actives raise or lower the signal
Summary of the method: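 ELISA read-out of E-selectin on endothelial monolayers after 24 h chemical treatment. Human umbilical vein primary cells served as the system, with DMSO defining baseline activity for bidirectional fitting.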

[7] = read-out: Interleukin-1 alpha (IL1a), IL1A (gene 3552); assay: BSK_BE3C_IL1a: BioMAP Diversity Plus: BE3C Assay for Interleukin-1 alpha (IL1a) Biomarker Activity (AID 2283016); details: primary human bronchial epithelial cells; actives raise or lower the signal
Summary of the method: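 Measured in human lung primary bronchial epithelial cells: IL-1a by ELISA at 24 h after dosing, with bidirectional fitting against DMSO.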

[8] = read-out: Monocyte Chemoattractant Protein-1 (MCP1), CCL2 (gene 6347); assay: BSK_3C_MCP1: BioMAP Diversity Plus: 3C Assay for Monocyte Chemoattractant Protein-1 (MCP1) Biomarker Activity (AID 2283017); details: primary human endothelial cells (HUVEC); actives raise or lower the signal
Summary of the method: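 ELISA read-out of MCP-1 from human umbilical vein endothelial cell cultures harvested 24 h post-dosing. Gain or loss of signal was fitted relative to DMSO.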

[9] = read-out: Monocyte Chemoattractant Protein-1 (MCP1), CCL2 (gene 6347); assay: BSK_4H_MCP1: BioMAP Diversity Plus: 4H Assay for Monocyte Chemoattractant Protein-1 (MCP1) Biomarker Activity (AID 2283018); details: primary human endothelial cells (HUVEC); actives raise or lower the signal
Summary of the method: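 Primary human umbilical vein endothelium is exposed to chemical for 24 h before MCP-1 is assayed by ELISA. Concentration-response fitted bidirectionally relative to DMSO.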

[10] = read-out: Human Leukocyte Antigen - DR isotype (HLADR), HLA-DRA (gene 3122); assay: BSK_3C_HLADR: BioMAP Diversity Plus: 3C Assay for Human Leukocyte Antigen - DR isotype (HLADR) Biomarker Activity (AID 2283019); details: primary human endothelial cells (HUVEC); actives raise or lower the signal
Summary of the method: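 ELISA readout of surface HLA-DR on human umbilical vein endothelium, taken 24 h after chemical treatment. Gain- and loss-of-signal were both fitted relative to DMSO.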

[11] = read-out: Interleukin-8 (IL8), CXCL8 (gene 3576); assay: BSK_3C_IL8: BioMAP Diversity Plus: 3C Assay for Interleukin-8 (IL8) Biomarker Activity (AID 2283020); details: primary human endothelial cells (HUVEC); actives raise or lower the signal
Summary of the method: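 Using DMSO-treated wells as the baseline, bidirectional curve fitting was applied to ELISA-measured IL-8 from human umbilical vein endothelial cultures sampled 24 h after compound addition.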

[12] = read-out: Monokine induced gamma interferon (MIG), CXCL9 (gene 4283); assay: BSK_3C_MIG: BioMAP Diversity Plus: 3C Assay for Monokine induced gamma interferon (MIG) Biomarker Activity (AID 2283021); details: primary human endothelial cells (HUVEC); actives raise or lower the signal
Summary of the method: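 ELISA-measured MIG in dosed HUVEC 3C cultures at 24 h, analysed by bidirectional fitting with DMSO defining baseline activity.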

[13] = BSK_3C_SRB: Viability Assessment in the BioMAP Diversity Plus: 3C Assay (AID 2283023); details: primary human endothelial cells (HUVEC);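 also: fitted both ways against DMSO so a hit may be signal rise or drop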
Summary of the method: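 Absorbance at 560 nm of sulforhodamine B-stained (0.1%) total protein served as a cytotoxicity readout in human umbilical vein endothelial cells, 24 h after chemical treatment. Signal was fitted bidirectionally relative to DMSO.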

[14] = read-out: Matrix Metallopeptidase 1 (MMP1), MMP1 (gene 4312); assay: BSK_BE3C_MMP1: BioMAP Diversity Plus: BE3C Assay for Matrix Metallopeptidase 1 (MMP1) Biomarker Activity (AID 2283024); details: primary human bronchial epithelial cells; actives raise or lower the signal
Summary of the method: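 In this multiplexed primary-cell system, human bronchial epithelium received chemicals for 24 h before an ELISA for MMP1. Values reflect bidirectional fits normalised to the DMSO baseline.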

[15] = BSK_3C_Vis: BioMAP Diversity Plus: 3C Assay for Morphology Visualization (AID 2283025); details: primary human endothelial cells (HUVEC);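 also: fitted both ways so gain or loss versus DMSO counts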;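 as to AC50: light microscopy image of cell morphology used as background control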
Summary of the method: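 Light-microscopy morphology readout, 24 h exposure, human primary umbilical vein endothelium; analysed relative to DMSO with bidirectional fitting.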

[16] = read-out: Pselectin, SELP (gene 6403); assay: BSK_4H_Pselectin: BioMAP Diversity Plus: 4H Assay for Pselectin Biomarker Activity (AID 2283026); details: primary human endothelial cells (HUVEC); actives raise or lower the signal
Summary of the method: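 Bidirectional fits against DMSO gave the endpoint. Cells: primary human umbilical vein endothelium, chemical-treated for 24 h before ELISA detection of P-selectin.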

[17] = BSK_4H_SRB: Viability Assessment in the BioMAP Diversity Plus: 4H Assay (AID 2283027); details: primary human endothelial cells (HUVEC);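 also: cells exposed to compound for 24 h before staining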;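 as to AC50: curves fitted both ways versus DMSO so AC50 may be loss or gain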
Summary of the method: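 Cytotoxicity read-out in primary human endothelial cells: after 24 h compound exposure, cells were TCA-fixed (10%), stained with 0.1% SRB and absorbance taken at 560 nm. Values fitted in both directions relative to DMSO.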

[18] = BSK_BE3C_SRB: Viability Assessment in the BioMAP Diversity Plus: BE3C Assay (AID 2283028); details: primary human bronchial epithelial cells;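 as to AC50: fitted both ways so AC50 may mark signal gain or loss versus DMSO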
Summary of the method: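 Cells (human bronchial epithelial, primary) are treated with chemicals, and after 24 h the parallel cultures are fixed in 10% TCA. These are then stained with 0.1% SRB and read at 560 nm. Gain or loss of signal is fitted relative to DMSO.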

[19] = read-out: Thrombomodulin, THBD (gene 7056); assay: BSK_3C_Thrombomodulin: BioMAP Diversity Plus: 3C Assay for Thrombomodulin Biomarker Activity (AID 2283029); details: primary human endothelial cells (HUVEC); actives raise or lower the signal
Summary of the method: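 In a multiplexed primary-cell system, human umbilical vein endothelium received chemical and was assayed 24 h later for thrombomodulin by ELISA. Parallel cultures were SRB-stained (0.1% SRB after 10% TCA fixation, read at 560 nm) to flag cytotoxicity.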

[20] = biological target: human Vitamin D Receptor (VDR), VDR (gene 7421) (UniProt P11473); assay: ATG_VDR_TRANS: Attagene TRANS-FACTORIAL HepG2 Assay for human Vitamin D Receptor (VDR) (AID 2283022; active = hit-call score of the fitted dose curve at least 0.9, where 1 is the maximum)
human Vitamin D Receptor (VDR), VDR (gene 7421), sequence (P11473 whole entry, looked up, the tested form may be a part): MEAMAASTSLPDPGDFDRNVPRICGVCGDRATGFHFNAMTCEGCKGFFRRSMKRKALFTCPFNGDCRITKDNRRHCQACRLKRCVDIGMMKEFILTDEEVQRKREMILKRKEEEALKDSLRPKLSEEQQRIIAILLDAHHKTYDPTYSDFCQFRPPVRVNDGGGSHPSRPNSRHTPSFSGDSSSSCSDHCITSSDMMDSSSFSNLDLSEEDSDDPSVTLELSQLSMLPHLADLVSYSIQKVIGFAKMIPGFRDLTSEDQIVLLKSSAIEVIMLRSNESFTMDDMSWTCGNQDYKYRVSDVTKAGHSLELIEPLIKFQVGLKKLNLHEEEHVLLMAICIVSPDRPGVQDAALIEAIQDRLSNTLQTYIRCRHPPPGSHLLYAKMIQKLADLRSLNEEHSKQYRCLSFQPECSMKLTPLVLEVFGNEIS
Summary of the method: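 Steps: transfect HepG2 with GAL4-UAS-driven reporter constructs; dose compounds 24 h; isolate RNA, reverse-transcribe, PCR-amplify with 6-FAM-labelled primer extension and HpaI digestion; quantify fragments by capillary electrophoresis relative to DMSO.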

Measured: AC50

E-selectin (Homo sapiens), sequence (P16581 whole entry, looked up): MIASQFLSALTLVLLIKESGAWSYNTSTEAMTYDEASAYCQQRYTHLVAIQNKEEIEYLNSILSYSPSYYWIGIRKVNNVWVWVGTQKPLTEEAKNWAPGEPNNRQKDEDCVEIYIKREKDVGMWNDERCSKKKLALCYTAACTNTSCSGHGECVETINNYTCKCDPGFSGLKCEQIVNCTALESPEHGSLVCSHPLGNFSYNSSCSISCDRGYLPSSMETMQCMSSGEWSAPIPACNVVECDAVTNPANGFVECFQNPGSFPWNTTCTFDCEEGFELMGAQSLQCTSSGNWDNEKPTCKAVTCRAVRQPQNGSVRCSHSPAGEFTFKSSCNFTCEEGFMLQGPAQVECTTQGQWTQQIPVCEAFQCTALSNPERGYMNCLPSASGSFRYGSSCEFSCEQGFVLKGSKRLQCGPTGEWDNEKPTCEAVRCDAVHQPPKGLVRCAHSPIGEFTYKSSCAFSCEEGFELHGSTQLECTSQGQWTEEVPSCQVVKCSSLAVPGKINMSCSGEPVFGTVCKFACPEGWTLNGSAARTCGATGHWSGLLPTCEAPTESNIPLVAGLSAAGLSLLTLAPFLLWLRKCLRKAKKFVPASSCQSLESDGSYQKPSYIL

COC(=O)N(OC)c1ccccc1COc1ccn(-c2ccc(Cl)cc2)n1
inactive: [1] | [2] | [3] | [4] | [7] | [12] | [14]
active: [5] 3.06 µM | [6] 5.33 µM | [8] 19 µM | [9] 7.63 µM | [10] 7.6 µM | [11] 13.5 µM | [13] 20 µM | [15] 13.7 µM | [16] 20 µM | [17] 10.5 µM | [18] 28.1 µM | [19] 3.97 µM

Cc1c(F)c(F)c(COC(=O)C2C(/C=C(\Cl)C(F)(F)F)C2(C)C)c(F)c1F (stereo unspecified)
active: [6] 12 µM | [10] 14.8 µM | [13] 13.7 µM | [15] 9.8 µM
not listed: [2] | [3] | [5] | [18]
inactive: all other assays above

CC(C)Oc1cc(-n2nc(C(C)(C)C)oc2=O)c(Cl)cc1Cl
active: [6] 29.2 µM | [8] 30.7 µM | [9] 25.8 µM | [10] 29.7 µM | [11] 29 µM | [13] 28.8 µM | [14] 7.66 µM | [15] 13.2 µM | [16] 29.3 µM | [17] 30.3 µM | [18] 20 µM
inactive: [1] | [2] | [3] | [5] | [7] | [12] | [20]

CNC(=S)S
active: [6] 12.8 µM | [10] 20 µM | [13] 13.3 µM | [15] 13.2 µM | [17] 20 µM
not listed: [5] | [19]
inactive: all other assays above

CCON=C(CC)C1=C(O)CC(c2c(C)cc(C)cc2C)CC1=O (stereo unspecified)
not listed: [2] | [3] | [5] | [19] | [20]
inactive: all other assays above

— PubChem BioAssay (EPA / NIEHS)
